The values below come from the supplement of paper PMC10849652.

About 8,800 targets were measured; listed, in parts, are those with a hit and a random draw of the rest. About 0.5% of all pairs of compound and target were hits. A number with no mark means an inactive call.

Common to all, as to test: log2 fold change, soluble protein after heating vs DMSO (PISA); higher = thermal stabilisation; K562 lysate, 10 uM; active = over 0.2 and 3.5 SD of the protein, either way, in both replicates (recomputed)
Compound in one test: C=CC(=O)N1CCC[C@@H](n2nc(-c3ccc(Oc4ccccc4)cc3)c3c(N)ncnc32)C1 [ibrutinib]
An outline of the steps:
(§1)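 K562 pellets were dounce-homogenised in PBS pH 7.4 containing 1 mM MgCl2, and the crude extract, at 1 mg/mL protein, was exposed to 10 μM compound for 30 min. Aliquots were heated for 3 min across 48°C-58°C, pooled, brought to 0.5% NP-40 at 4°C and spun at 21,000xg for 90 min, with the supernatant taken as soluble protein. TMTpro 16plex LC-MS/MS with equalised channel sums quantified that protein. Values are log-two fold changes in thermal stability relative to solvent controls, taken from duplicates.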

Compound in test [1]: CC(=O)c1cnc2ccc(-c3cc(Cl)c(O)c(Cl)c3)nc2c1N[C@H]1CC[C@H](CN(C)C)CC1
An outline of the steps:
as §1

Compound in test [2]: CC(C)C1=C2N=C(C=C(N2N=C1)NCC3=CC=CC=C3)NCCCCCCN
An outline of the steps:
as §1

Compound in test [3]: CC1=C(C(CC(=O)N1)C2=CC=C(C=C2)C(F)(F)F)C(=O)NC3=C(C=C4C(=C3)C=NN4)F
Summed up: as §1

Compound in test [4]: CC1=C(C2=C(C=C1)C(=O)C3=CC=CC=C3N2CCCN)C
An outline of the steps:
as §1

Compound in test [5]: CC1=CC=C(C=C1)SC2=C3C=C(SC3=CN=C2)C(=O)N
An outline of the steps:
as §1

Compound in a further test: CCCS(=O)(=O)Nc1ccc(F)c(C(=O)c2c[nH]c3ncc(-c4ccc(Cl)cc4)cc23)c1F [vemurafenib]
Summed up:
as §1

Compound in test [6]: CCCS(=O)(=O)Nc1ccc(F)c(C(=O)c2c[nH]c3ncc(Cl)cc23)c1F
Summed up: as §1

Compound in the next test: CCN(CCCOc1ccc2c(Nc3cc(CC(=O)Nc4cccc(F)c4)[nH]n3)ncnc2c1)CCOP(=O)(O)O [barasertib]
An outline of the steps: as §1

Compound in another test: CC[C@@H]1C(=O)N(C)c2cnc(Nc3ccc(C(=O)N[C@H]4CC[C@H](N5CCN(CC6CC6)CC5)CC4)cc3OC)nc2N1C(C)C [volasertib]
Summed up: as §1

Compound in test [7]: CCn1cc(-c2ccnc3[nH]c(-c4cccc(CN(C)C)c4)cc23)c(-c2ccc(NC(=O)N(C)C)cc2)n1
Summed up:
as §1

Compound in test [8]: CN1CCC(CNc2ccc3ncc(-c4cccc(OC(F)(F)F)c4)n3n2)CC1
An outline of the steps:
as §1

Compound in the next test: CN1CCN(CCOc2cc(OC3CCOCC3)c3c(Nc4c(Cl)ccc5c4OCO5)ncnc3c2)CC1 [saracatinib]
An outline of the steps:
as §1

Compound in test [9]: CC1=C(C=C(C=C1)NC(=O)C2=CC(=CC=C2)C(C)(C)C#N)NC3=CC4=C(C=C3)N=CN(C4=O)C
Summed up:
as §1

Compound in the next test: CN1CCN(c2nc(C3=C(c4c[nH]c5ccccc45)C(=O)NC3=O)c3ccccc3n2)CC1 [sotrastaurin]
An outline of the steps: as §1

Compound in test [10]: CC[C@@H]1C(=O)N(C)c2cnc(Nc3ccc(C(=O)NC4CCN(C)CC4)cc3OC)nc2N1C1CCCC1
Summed up:
as §1

Compound in a further test: CC(C)(C)Cn1c(N)nc2ccc(-c3[nH]c(C(C)(C)C)nc3-c3ccc(F)cc3)nc21 [ralimetinib]
An outline of the steps:
as §1

Compound in test [11]: CC(C)(O)CC(=O)NCCn1ccc2ncnc(Nc3ccc(Oc4cccc(C(F)(F)F)c4)c(Cl)c3)c21
Summed up:
as §1

Compound in test [12]: CC1=C(C=C(C=C1)NC(=O)C2=CC(=CC=C2)N(C)C)NC(=O)C3=CC=C(C=C3)O
An outline of the steps: as §1

Compound in test [13]: CCn1c(C(=O)N(C2CC2)C2CC2)cc2c3c(ncn3C)c(Nc3cc(C)n(C)n3)nc21
An outline of the steps: as §1

UniProt Q99496, sequence (Q99496 whole entry, looked up): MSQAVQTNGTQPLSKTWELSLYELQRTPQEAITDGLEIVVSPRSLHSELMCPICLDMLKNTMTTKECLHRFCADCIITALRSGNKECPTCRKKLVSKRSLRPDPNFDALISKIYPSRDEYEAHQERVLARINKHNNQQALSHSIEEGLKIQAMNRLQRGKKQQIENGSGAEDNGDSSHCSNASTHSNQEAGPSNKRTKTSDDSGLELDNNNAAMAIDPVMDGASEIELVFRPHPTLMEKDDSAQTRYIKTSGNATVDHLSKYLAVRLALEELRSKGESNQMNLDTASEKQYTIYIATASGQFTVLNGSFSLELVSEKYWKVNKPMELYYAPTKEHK
UniProt Q7L0Q8, sequence (Q7L0Q8 whole entry, looked up): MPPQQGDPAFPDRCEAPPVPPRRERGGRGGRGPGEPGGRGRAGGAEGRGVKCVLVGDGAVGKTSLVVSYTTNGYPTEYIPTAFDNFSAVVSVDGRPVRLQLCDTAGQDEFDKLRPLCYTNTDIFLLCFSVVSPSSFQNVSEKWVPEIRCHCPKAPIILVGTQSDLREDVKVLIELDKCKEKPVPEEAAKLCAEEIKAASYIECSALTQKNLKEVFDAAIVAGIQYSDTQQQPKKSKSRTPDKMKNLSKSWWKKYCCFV
UniProt P19793, sequence (P19793 whole entry, looked up): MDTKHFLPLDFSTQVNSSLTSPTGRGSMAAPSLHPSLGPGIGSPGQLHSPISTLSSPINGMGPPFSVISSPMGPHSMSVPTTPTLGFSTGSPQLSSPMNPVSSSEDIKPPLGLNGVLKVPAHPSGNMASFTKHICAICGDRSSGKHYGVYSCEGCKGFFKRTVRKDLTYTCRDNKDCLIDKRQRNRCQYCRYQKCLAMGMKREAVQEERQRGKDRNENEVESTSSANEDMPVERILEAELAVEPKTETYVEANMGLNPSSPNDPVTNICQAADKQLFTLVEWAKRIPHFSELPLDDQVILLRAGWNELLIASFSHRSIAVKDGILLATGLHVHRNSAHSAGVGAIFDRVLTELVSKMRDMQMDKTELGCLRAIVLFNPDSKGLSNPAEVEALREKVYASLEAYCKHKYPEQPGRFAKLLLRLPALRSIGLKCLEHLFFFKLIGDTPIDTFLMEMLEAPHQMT
UniProt O75446, sequence (O75446 whole entry, looked up): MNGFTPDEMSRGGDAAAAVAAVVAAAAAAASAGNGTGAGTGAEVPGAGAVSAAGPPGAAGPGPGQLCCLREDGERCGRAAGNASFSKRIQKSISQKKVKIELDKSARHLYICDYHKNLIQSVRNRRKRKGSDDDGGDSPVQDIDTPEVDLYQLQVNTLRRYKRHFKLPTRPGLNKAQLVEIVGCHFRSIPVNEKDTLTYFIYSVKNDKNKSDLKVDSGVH
UniProt Q9NVW2, sequence (Q9NVW2 whole entry, looked up): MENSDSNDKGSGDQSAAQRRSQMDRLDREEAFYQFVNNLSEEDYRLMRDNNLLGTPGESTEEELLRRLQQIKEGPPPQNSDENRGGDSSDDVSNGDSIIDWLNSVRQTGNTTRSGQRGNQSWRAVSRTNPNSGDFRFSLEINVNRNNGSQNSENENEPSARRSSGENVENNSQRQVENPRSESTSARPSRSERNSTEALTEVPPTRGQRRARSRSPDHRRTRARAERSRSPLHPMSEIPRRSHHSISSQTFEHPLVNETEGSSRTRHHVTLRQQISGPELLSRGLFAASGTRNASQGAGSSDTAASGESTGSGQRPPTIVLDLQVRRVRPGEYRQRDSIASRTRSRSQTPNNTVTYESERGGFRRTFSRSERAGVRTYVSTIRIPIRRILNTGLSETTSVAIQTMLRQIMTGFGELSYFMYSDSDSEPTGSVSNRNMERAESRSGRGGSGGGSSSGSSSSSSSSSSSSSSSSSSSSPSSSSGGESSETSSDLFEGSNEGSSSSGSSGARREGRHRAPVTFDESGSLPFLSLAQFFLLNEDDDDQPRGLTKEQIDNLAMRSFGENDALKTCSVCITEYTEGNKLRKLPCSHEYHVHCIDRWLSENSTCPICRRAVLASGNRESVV
UniProt Q9NTN9, sequence (Q9NTN9 whole entry, looked up): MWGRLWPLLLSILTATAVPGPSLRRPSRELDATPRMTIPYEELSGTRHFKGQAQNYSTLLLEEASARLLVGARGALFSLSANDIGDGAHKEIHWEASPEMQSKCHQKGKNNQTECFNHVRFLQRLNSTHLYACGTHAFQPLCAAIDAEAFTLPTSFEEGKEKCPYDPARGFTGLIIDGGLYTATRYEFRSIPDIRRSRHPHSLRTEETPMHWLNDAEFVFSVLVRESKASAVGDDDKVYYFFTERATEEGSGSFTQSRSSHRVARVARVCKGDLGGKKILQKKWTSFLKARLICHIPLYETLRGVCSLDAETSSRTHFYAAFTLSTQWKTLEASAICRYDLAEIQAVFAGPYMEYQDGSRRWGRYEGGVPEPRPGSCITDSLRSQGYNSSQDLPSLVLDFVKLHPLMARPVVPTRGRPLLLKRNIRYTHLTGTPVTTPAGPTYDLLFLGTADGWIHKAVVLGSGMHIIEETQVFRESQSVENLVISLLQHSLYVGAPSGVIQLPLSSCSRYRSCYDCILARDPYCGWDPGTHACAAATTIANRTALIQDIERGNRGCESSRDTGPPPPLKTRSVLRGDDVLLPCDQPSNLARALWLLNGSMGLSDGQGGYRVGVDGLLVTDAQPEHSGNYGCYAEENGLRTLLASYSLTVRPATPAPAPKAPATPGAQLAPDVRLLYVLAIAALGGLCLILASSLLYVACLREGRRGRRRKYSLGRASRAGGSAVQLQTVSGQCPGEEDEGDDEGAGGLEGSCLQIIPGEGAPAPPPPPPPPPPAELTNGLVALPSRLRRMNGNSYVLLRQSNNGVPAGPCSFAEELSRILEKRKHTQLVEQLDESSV
UniProt Q86X10, sequence (Q86X10 whole entry, looked up): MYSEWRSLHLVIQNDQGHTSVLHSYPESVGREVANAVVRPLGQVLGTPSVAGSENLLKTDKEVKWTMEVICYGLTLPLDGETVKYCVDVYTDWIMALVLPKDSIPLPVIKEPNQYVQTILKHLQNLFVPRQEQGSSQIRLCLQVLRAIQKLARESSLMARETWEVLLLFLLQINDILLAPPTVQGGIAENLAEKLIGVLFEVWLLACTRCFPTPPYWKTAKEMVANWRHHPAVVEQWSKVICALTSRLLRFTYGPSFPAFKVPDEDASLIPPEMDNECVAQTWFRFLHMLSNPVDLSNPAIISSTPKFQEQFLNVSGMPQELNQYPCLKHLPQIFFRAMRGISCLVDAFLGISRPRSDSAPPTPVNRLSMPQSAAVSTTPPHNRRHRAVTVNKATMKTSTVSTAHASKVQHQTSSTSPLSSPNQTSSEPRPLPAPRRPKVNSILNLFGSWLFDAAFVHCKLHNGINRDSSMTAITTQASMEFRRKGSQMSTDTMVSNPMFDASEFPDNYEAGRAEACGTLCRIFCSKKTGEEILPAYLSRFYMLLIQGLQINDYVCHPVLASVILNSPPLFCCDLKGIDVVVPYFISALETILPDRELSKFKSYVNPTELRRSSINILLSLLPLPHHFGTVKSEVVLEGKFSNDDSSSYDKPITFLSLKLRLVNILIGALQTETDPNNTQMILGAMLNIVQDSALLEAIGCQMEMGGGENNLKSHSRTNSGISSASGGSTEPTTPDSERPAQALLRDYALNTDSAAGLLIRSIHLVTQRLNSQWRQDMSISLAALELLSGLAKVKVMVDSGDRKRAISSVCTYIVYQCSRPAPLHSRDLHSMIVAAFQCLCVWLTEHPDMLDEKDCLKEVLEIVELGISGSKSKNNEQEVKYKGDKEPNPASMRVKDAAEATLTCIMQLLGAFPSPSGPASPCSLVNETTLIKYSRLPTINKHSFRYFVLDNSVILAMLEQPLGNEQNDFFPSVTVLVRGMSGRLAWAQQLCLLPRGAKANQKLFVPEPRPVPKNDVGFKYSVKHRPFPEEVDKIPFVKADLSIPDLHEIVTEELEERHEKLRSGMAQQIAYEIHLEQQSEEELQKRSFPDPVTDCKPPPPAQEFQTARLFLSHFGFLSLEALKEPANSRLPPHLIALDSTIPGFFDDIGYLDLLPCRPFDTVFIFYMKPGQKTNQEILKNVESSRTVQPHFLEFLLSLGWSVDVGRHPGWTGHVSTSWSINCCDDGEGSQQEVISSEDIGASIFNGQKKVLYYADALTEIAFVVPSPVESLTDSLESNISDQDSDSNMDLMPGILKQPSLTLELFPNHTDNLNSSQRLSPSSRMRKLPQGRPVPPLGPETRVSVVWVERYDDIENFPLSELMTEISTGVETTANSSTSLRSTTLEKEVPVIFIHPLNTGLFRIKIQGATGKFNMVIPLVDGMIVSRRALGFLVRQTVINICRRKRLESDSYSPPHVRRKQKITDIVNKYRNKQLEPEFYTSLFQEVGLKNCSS
UniProt Q96K19, sequence (Q96K19 whole entry, looked up): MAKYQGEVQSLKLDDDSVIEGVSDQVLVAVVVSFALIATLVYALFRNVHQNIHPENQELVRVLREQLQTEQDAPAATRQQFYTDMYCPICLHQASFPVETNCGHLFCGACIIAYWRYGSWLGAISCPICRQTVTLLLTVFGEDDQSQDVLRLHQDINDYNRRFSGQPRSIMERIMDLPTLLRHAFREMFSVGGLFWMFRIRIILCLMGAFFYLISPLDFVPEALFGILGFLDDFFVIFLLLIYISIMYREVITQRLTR
UniProt Q9Y225, sequence (Q9Y225 whole entry, looked up): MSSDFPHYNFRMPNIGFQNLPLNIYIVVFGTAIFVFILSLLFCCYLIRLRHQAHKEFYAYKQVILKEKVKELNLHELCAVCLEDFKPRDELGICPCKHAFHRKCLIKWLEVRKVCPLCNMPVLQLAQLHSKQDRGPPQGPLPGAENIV

Take RNF170 (UniProt Q96K19): the log2 fold change is -0.006 with ibrutinib; 0.107 in test [1]; 0.084 in [2]; 0.302 in test [3]; -0.035 in test [4]; -0.036 in test [5]. The log2 fold change in the test with vemurafenib was -0.08; in test [6], 0.02; with barasertib it was 0.189; in the test with volasertib, -0.131; in test [7], -0.015; in test [8], 0.09. Besides, the log2 fold change with saracatinib was -0.201.
In the case of RBBP7 (UniProt C9J7L0), the log2 fold change in test [3] is -0.187.
RLIM (UniProt Q9NVW2): the log2 fold change with ibrutinib was 0.014; in test [9], 0.465; with barasertib, 0.065; with sotrastaurin it was -0.055.
For the target RBM4 isoform 3 (UniProt Q9BWF3), the log2 fold change was -0.092 in [9] and 0.074 with sotrastaurin.
Turning to RALGAPB isoform 3 (UniProt Q86X10), the log2 fold change with ibrutinib was 0.106; in test [4], -0.087; with barasertib, -0.005; in test [10], -0.076; in test [7] it was -0.139; in test [8], 0.004. Moreover, in the test with saracatinib, the log2 fold change is -0.343.
Take RNF2 (UniProt Q99496): the log2 fold change with ralimetinib was -0.053; in test [11], -0.01; in test [2] it was 0.017; in test [3] it was 0.009; in test [4] it was -0.081; in [9], -0.048. The log2 fold change in test [12] was 0.024; with vemurafenib, -0.03; in test [10], -0.03; in [13], 0.061; in test [7] it was 0.557 (active); in [8], -0.399 (active). The log2 fold change with saracatinib is -0.004; with sotrastaurin, -0.002.
For the target RHOU (UniProt Q7L0Q8), the log2 fold change in test [1] was -0.007; with ralimetinib, 0.057; in test [11] it was 0.009; in test [2], 0.066; in test [3] it was 0.012; in test [4], 0.015. The log2 fold change in test [9] is -0.003; in [12], 0.019; in [5], 0.045; with vemurafenib it was -0.04; in test [6] it was -0.059; in [10], -0.122. Further, the log2 fold change is 0.008 with volasertib; -0.006 in [13]; 0.173 in [7]; 0.015 in test [8]; -0.027 in the test with saracatinib; 0.036 with sotrastaurin.
For RUFY2 isoform 1 (UniProt Q8WXA3), the log2 fold change with ibrutinib was 0.068; in the test with ralimetinib it was -0.031; in [11] it was 0.005; in test [3], -0.118; in test [9], -0.101; in [12] it was -0.033. For the same target, the log2 fold change was 0.01 with vemurafenib; -0.206 with barasertib; 0.038 in test [10]; -0.026 in test [13]; -0.009 in test [7]; -0.178 in [8]. Besides, in the test with sotrastaurin, the log2 fold change is 0.001.
Take SAP30 (UniProt O75446): the log2 fold change is 0.058 in the test with ibrutinib; 0.033 in [1]; 0.101 in test [3]; -0.007 in test [4]; 0.016 in [9]; 0.006 in test [5]. Further, the log2 fold change with vemurafenib was -0.016; in test [6], 0.006; with barasertib it was 0.051; in test [10], 0.063; in the test with volasertib, -0.054; in test [7] it was 0.103. Also, the figures for the log2 fold change (in [8]; with saracatinib; in the test with sotrastaurin) were -0.022, 0.016 and -0.013, respectively.
Regarding RNF24 isoform 2 (UniProt Q9Y225), the log2 fold change with ibrutinib was -0.051; in test [2], 0.33; in test [3], -0.026; in [9] it was 0.092; with barasertib, 0.122; in [7] it was 0.033. The log2 fold change in test [8] is -0.084; in the test with sotrastaurin it was 0.025.
As to RNPC3 (UniProt Q96LT9), the log2 fold change in test [1] was 0.017; in the test with ralimetinib it was 0.02; in test [11], -0.029; in test [2] it was -0.122; in [3], -0.027; in test [4] it was -0.015. Moreover, the log2 fold change is -0.028 in test [9]; 0.054 in test [12]; -0.003 in test [5]; -0.02 in test [6]; 0.019 with volasertib; -0.119 in test [13]. The log2 fold change in test [7] was -0.009; in test [8], -0.032; in the test with saracatinib, -0.022; with sotrastaurin, -0.074.
With ROBO2 isoform 3 (UniProt Q9HCK4), the log2 fold change is -0.015 in [1]; 0.103 with ralimetinib; -0.287 in [11]; -0.045 in [2]; 0.022 in test [9]; 0.177 in test [12]. The log2 fold change was -0.053 in test [5]; 0.071 in test [6]; 0.045 with volasertib; 0.523 (active) in test [13]; -0.001 with sotrastaurin.
Consider SEMA4G isoform 2 (UniProt Q9NTN9), for which the log2 fold change was -0.013 in test [2]; -0.021 in test [4]; -0.137 in test [9]; 0.042 with vemurafenib; -0.059 in test [10]; -0.072 in [7]. The values for the log2 fold change (in test [8]; with saracatinib; in the test with sotrastaurin) were 0.04, -0.227 and 0.004, respectively.
Consider RXRA (UniProt P19793), for which the log2 fold change was -0.028 in test [1]; -0.033 with ralimetinib; 0.087 in [11]; 0.066 in test [2]; 0.059 in test [3]; 0.063 in [4]. The log2 fold change in [9] was -0.02; in test [12] it was -0.036; in [5], 0; in test [6], -0.121; with volasertib, 0.026; in test [13] it was -0.061. Moreover, the log2 fold change was -0.359 (active) in [7], 0.13 in test [8], -0.093 with saracatinib and 0.013 with sotrastaurin.
